Results filed as inconclusive are left out. Where a call stands in place of a potency, no number is given. Activity calls are given as the source filed them. Calls follow the shape of the dose curve; as a rule, active = well fitted inhibition curve with a large enough effect; inconclusive = small, poorly fitted or top-dose-only effect; inactive = flat fitted curve, though single readings scatter.
Target: Calcium and integrin-binding protein 1 (Homo sapiens) (UniProt Q99828)
Experiment: Primary qHTS for Identification of Calcium Integrin Binding Protein 1 (CIB1) Competitor (AID 1508620);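 also: GST tagged CIB1 binding a fluorescein labelled alphaIIb integrin peptide tracer; top concentration of the series differs between compounds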
Conditions: CIB1-GST / FITC-alphaIIb peptide fluorescence polarization; series mostly up to 114 µM
Outline: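 CIB1-GST (1 uM final) and compound incubated 15 min at room temperature before adding FITC-alphaIIb peptide tracer (100 nM final). Competition for binding read by fluorescence polarization (ex 480, em 540) after another 15 min at room temperature.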

Chain of Calcium and integrin-binding protein 1 (Homo sapiens) (Q99828 whole entry, looked up): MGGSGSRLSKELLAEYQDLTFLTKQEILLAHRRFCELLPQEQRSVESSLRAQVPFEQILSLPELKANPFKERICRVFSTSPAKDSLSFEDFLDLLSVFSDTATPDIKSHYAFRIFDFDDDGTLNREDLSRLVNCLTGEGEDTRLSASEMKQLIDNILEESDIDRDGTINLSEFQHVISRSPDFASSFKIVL

| SMILES | Potency |
| --- | --- |
| Cc1cccc(-n2cnc3cc(C(=O)N4CCCCC4)ccc32)c1 | inactive |
| COCCCc1cc(F)c(S(=O)(=O)N2CCN(S(=O)(=O)c3ccc4c(c3)OCCO4)CC2)cc1F | inactive |
| O=C(NCc1nnc(-c2cc3ccccc3[nH]2)o1)c1ccccc1 | inactive |
| CC(C)N1Cc2ccc(Nc3nn4c(=O)c5ccccc5nc4s3)cc2C1 | inactive |
| COc1ccc(-n2cnc3c(c2=N)C(c2cccc(OC)c2)c2c(ccc4ccccc24)O3)cc1 (stereo not given) | inactive |
| CC(Cc1cnccn1)Nc1cnc2c(O)ccc(C(=O)O)c2c1 (stereo not given) | inactive |
| O=C1c2ccccc2C(=O)N1c1ccccn1 | inactive |
| CCNC(=O)c1ccc(-c2ccc3ncnc(NCc4nc(C)cs4)c3c2)o1 | inactive |
| COc1ccccc1-n1cnc2cc(C(=O)N3CCCCC3)ccc21 | inactive |
| COc1ccc(C2Nc3ccccc3C(=O)N2Cc2ccc(CNC(=O)CO)cc2)cc1COc1ccc(NC(C)=O)cc1 (stereo not given) | inactive |
| Cn1nnnc1Sc1ncnc2scc(-c3cccc4ccccc34)c12 | inactive |
| O=C1c2ccccc2C(=O)N1c1ccncc1 | inactive |
| COc1ccccc1C1=Nn2c(nnc2-c2cccc(OC)c2OC)SC1 | inactive |
| COc1cc(OC)cc(-c2nnc3n2N=C(c2ccc(OC)cc2OC)CS3)c1 | inactive |
| CC(=O)Nc1sc2c(c1Br)CCNC2 | inactive |
| Cc1cnc(-c2ccccc2C(C)C)nc1NCc1ccc(-c2nn[nH]n2)cc1 | inactive |
| NC(=O)C1CCN(c2nc(-c3ccc4occc(=O)c4c3)cs2)CC1 | inactive |
| Cc1c(P(=S)(c2ccccc2)c2ccccc2)c2ccccc2n1CCc1ccccc1 | inactive |
| COc1cccc(NC(=O)C(OC(=O)CNC(=O)c2ccccc2)c2ccccc2)c1 (stereo not given) | inactive |
| CC1=C(C(=O)Nc2ccccc2)C(c2ccccc2Cl)N=C(Nc2nc3ccccc3o2)N1 (stereo not given) | inactive |

| SMILES | Potency |
| --- | --- |
| O=C(NC1CCCc2c1cnn2-c1ccc(F)cc1F)c1cccc(=O)[nH]1 (stereo not given) | inactive |
| Cn1c2cc(C(=O)O)sc2c2cnn(Cc3ccccc3F)c(=O)c21 | inactive |
| NC(=O)C[C@H](N)C(=O)Nc1ccc(Cl)cc1C(=O)c1ccc[nH]1 | inactive |
| Cc1cc(C)nc(NC(=S)N2CCN(c3ccc(Cl)cc3[N+](=O)[O-])CC2)c1 | inactive |
| Cc1noc(C)c1-c1ccc2ncnc(NCC3CCCCN3C)c2c1 (stereo not given) | inactive |
| O=S(=O)(NC1CCC(CNS(=O)(=O)c2c(F)cccc2F)CC1)c1ccc2c(c1)OCCO2 (stereo not given) | inactive |
| COc1cc(OC)c(C(CC(=O)N2CC(C)CC(C)C2)c2ccc3c(c2)OCO3)c(OCC#N)c1 (stereo not given) | inactive |
| Cc1c(P(=S)(c2ccccc2)c2ccccc2)[n+]2ccccc2n1CCCCCc1ccccc1 | inactive |
| CN(C)CCCNC(=O)c1ccc(-c2cnc3c(O)ccc(C(=O)O)c3c2)cc1 | inactive |
| O=c1c2ccccc2nc2sc(NCc3ccc(Sc4ccccc4)cc3)nn12 | inactive |
| COCCN1C(=O)c2ccccc2NC1c1ccc(OC)c(COc2c(C)cc(NC(C)=O)cc2C)c1 (stereo not given) | inactive |
| NC(=O)c1ccc(-c2noc(-c3cccc(Cl)c3)n2)cc1 | inactive |
| Cn1ncc2ccc(-c3ccc4ncnc(NCc5cccs5)c4c3)cc21 | inactive |
| CC(C)(C)OC(=O)N1CCN(c2ccc(NCc3ccc(-c4cccc([N+](=O)[O-])c4)o3)cc2)CC1 | inactive |
| Cn1c(SCC(=O)c2cc3ccccc3o2)nnc1-c1ccccc1 | inactive |
| O=C(Nc1ccc(Cl)c(Cl)c1)Nc1nnc(-c2cccnc2)s1 | inactive |
| O=C1Nc2cc(Cl)ccc2/C1=C\c1cc(Cl)c(O)c(Cl)c1 | inactive |
| CC1(C)CC2CC(C)(CN2S(=O)(=O)c2ccc(C(=O)Nc3ccc(Cl)cc3)cc2)C1 (stereo not given) | inactive |
| COc1ccnc(NCc2ccc(O)c3ncccc23)c1 | inactive |
| Cc1ccc(OCCn2c(CCNC(=O)c3ccc4ccccc4c3)nc3ccccc32)cc1 | inactive |

— PubChem BioAssay (NCATS)
